# Screening data as filed in PubChem BioAssay.
# Compounds with a hit are over-represented: about 1.5% of the library has one in this group of screens.
# Bcl-xL primary: Bcl-xL (human) inhibition; Q07817; GST-Bcl-xL / FITC-Bim BH3 peptide fluorescence polarization; inhibition, % at 10.9 µM; actives 0.7% (n = 320,000); AID 2129;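 active = inhibition above the mean of all tested compounds plus 3 SD, cutoff set per campaign, cut at about 30% in these data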;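 note: inhibitors lower millipolarization by displacing the labeled peptide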
# EBV gp42 inh: EBV gp42 inhibition; Q1HVG2; Fluorescence polarization binding assay, mP read-out; inhibition, % (tested at 21.74 µM); actives 0.42% (n = 220,000); AID 1085; in the data active = inhibition above about 50%
# Target sequence (Q1HVG2 whole entry, looked up): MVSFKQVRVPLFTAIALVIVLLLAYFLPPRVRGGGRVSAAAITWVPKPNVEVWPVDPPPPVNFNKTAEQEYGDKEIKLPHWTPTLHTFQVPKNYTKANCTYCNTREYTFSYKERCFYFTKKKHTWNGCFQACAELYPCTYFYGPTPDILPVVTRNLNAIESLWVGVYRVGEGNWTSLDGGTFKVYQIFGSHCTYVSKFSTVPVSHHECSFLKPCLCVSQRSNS
# MCL1 BIM primary: MCL1-BIM-BH3 interaction inhibition (human). Q07820. GST-MCL1 / FITC-Bim-BH3 fluorescence polarization. inhibition, % at 10.9 µM. actives 0.68% (n = 320,000). AID 2057;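 active = inhibition above the mean inhibition of all tested compounds plus 3 SD, set per campaign, cut at about 40% in these data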;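 note: higher means more loss of mP so more displacement of Bim peptide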
# Target sequence (Q07820 whole entry, looked up): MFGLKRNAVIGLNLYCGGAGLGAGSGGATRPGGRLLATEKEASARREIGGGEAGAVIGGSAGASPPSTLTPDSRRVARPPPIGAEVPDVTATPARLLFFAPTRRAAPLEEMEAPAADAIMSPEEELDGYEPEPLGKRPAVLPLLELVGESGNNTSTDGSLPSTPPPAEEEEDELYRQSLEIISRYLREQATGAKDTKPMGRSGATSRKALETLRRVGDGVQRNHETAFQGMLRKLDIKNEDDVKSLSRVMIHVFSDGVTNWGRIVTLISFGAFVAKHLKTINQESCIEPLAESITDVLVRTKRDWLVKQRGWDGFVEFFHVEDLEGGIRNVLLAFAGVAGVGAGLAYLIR
# E coli Lon inh: inhibits E. coli Lon protease; purified E. coli Lon protease, fluorescence polarization; inhibition, % at 7.94 µM; actives 0.42% (n = 360,000); AID 602123; in the data active = inhibition above about 13%, passing the limit was not always enough
# GLD-1 RNA inh: GLD-1-TGE RNA interaction inhibition (C. elegans); purified GLD-1 + fluorescein TGE RNA, fluorescence polarization; inhibition, % at 5.96 µM; actives 0.44% (n = 320,000); AID 2280;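 active = percent inhibition above a per-plate cutoff, the plate mean of test compounds plus 3 SD, cut at about 30% in these data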
# MEX-5 binding: C. elegans MEX-5 TCR-2 RNA binding activity; Q9XUB2; MEX-5/FITC-TCR2 RNA binding, fluorescence polarization; stronger effect = lower value; activity score (negative = inhibition of binding), % at 10 µM; actives 0.38% (n = 300,000);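 active = inhibition past about -25% in most replicates, and total fluorescence under double the plate's negative control median, limit read from the data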
# GLD-1 TGE cf: GLD-1 TGE RNA interaction inhibition, confirmation. shares compounds with GLD-1 RNA inh. GLD-1/FL-TGE RNA fluorescence polarization, biochemical. inhibition, % at 5.96 µM. actives 10% (n = 550). AID 2459;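 active = average inhibition across triplicates above the hit cutoff set in the primary screen, cut at about 32% in these data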
# A number is an active result; n = inactive; x = no result shown.
SMILES,Bcl-xL primary,EBV gp42 inh,MCL1 BIM primary,E coli Lon inh,GLD-1 RNA inh,MEX-5 binding,GLD-1 TGE cf
N#C/C(C(=O)N1CCOCC1)=c1/s/c(=C\c2ccccn2)c(=O)n1-c1ccccc1,43,n,43,n,33,n,n
CC1(C)CC(=O)C=C(c2cccc(Br)c2)C1,n,x,n,n,n,x,x
CC(=O)c1ccc(NC(=O)CCn2c(=S)oc3ccccc32)cc1,n,x,n,n,43,n,n
CC(=O)OCC1=C(C(=O)O)N2C(=O)C(NC(=O)c3ccc(COc4ccc(Cl)cc4)o3)C2SC1 (stereo unspecified),n,n,n,n,n,n,x
COC(=O)c1ccc(NC(=O)CSc2ccccc2)cc1,38,n,n,n,37,n,n
CCCNC(=O)C1(C)CCN(C(=O)c2ccc3snnc3c2)C1 (stereo unspecified),x,x,x,n,x,x,x
CCN1/C(=C/c2ccc3cc(C)cc(C)c3[n+]2CC)Sc2cc(C)ccc21,x,n,x,n,x,x,x
CC1Oc2ccccc2N(CC(=O)NCCN2CCOCC2)C1=O (stereo unspecified),31,x,49,n,37,n,n
O=C(CSc1ccc(-c2ccco2)nn1)NCc1ccccc1Cl,42,n,41,n,34,n,n
COCCn1c(CN2CCN(c3ccccc3)CC2)nc2c1c(=O)n(C)c(=O)n2C,n,x,n,n,33,n,n
CC1=CN2C(=N)/C(=C/c3ccco3)C(=O)N=C2S1,n,n,n,n,n,n,x
Cc1ccc(Cl)cc1S(=O)(=O)N1CCC(C(=O)NC2CCN(Cc3ccccc3)CC2)CC1,n,x,n,n,n,n,x
CCCS(=O)(=O)c1c(S(=O)(=O)CCC)c2c(N)cccn2c1C(=O)OC,n,n,n,n,35,n,n
O=C1NC(=O)N(Cc2ccccc2F)C1=O,n,x,n,n,n,n,x
CC(=O)Nc1ccc(NC2=C(Cl)C(=O)c3ccccc3C2=O)cc1,x,n,x,x,x,n,x
COc1ccccc1CN(C)C(=O)COC(=O)c1ccc(Cl)nc1,x,x,x,n,n,x,x
Cc1ccc(S(=O)(=O)NC(=O)C2(C)CCN2C(=O)c2ccc(C(F)(F)F)nc2C)cc1 (stereo unspecified),x,x,x,n,x,x,x
Cc1ccc(C(=O)Nc2ccccc2C(=O)N2CCCC(C)C2)cc1 (stereo unspecified),n,x,n,n,n,n,x
CCOC(=O)c1c(C)nc2sc3c(=O)n(-c4ccc(C(C)=O)cc4)cnc3c2c1-c1ccc(OC)cc1,31,n,n,n,43,n,n
CCN1C[C@@H]2[C@@H]3C(=O)N(Cc4ccccc4)C(=O)[C@@H]3[C@](CC)(C1=O)N2C(=O)c1ccc(C(F)(F)F)cc1,x,x,x,n,n,x,x
O=C(Nc1ccc2nc(-c3ccco3)c(-c3ccco3)nc2c1)N1CCCCCC1,105,78,118,x,41,n,n
CCn1c(O)c(C=Nc2ccccc2)sc1=S,n,n,n,x,n,n,x
C/C(=N\NC(=O)c1cccc(F)c1)c1ccc(NC(=O)Cc2ccccc2)cc1,x,x,x,n,x,x,x
O=C(O)C1Sc2[nH]c(=O)sc2C2c3cc(Br)ccc3OC(=O)C12 (stereo unspecified),38,n,45,n,54,x,n
Cc1nn(-c2ccccc2)c2c1C(c1ccc(Br)s1)C(C#N)=C(N)O2 (stereo unspecified),x,n,x,n,x,x,x
SMILES,Bcl-xL primary,EBV gp42 inh,MCL1 BIM primary,E coli Lon inh,GLD-1 RNA inh,MEX-5 binding,GLD-1 TGE cf
CC(C)N(Cc1nccn1C)C(=O)CC1C(=O)NCCN1Cc1ccc(F)c(F)c1 (stereo unspecified),n,x,n,n,38,n,n
NC(=O)Nc1ccc(C(=O)OCC(=O)N2CCCC2=O)cc1,n,x,n,n,n,x,x
C=CCNC(=O)/C(C#N)=C/c1c(N2CCN(c3ccc(OC)cc3)CC2)nc2c(C)cccn2c1=O,n,x,n,n,33,n,n
CCOC(=O)C1=C(Cc2ccc(Cl)cc2)C(=O)c2ccccc2C1=O,n,n,n,n,33,n,n
COc1ccc2[nH]cc(CCNC(=O)c3ccccc3Cl)c2c1,47,x,52,n,33,n,n
CCCn1c(O)c(N=NC(=O)CNC(=O)c2cccnc2)c2ccccc21,n,x,n,n,n,n,x
CC1(C)CC(=O)C2=C(C1)OC1=C(C(=O)CC(C)(C)C1)C2c1ccc(O)c([N+](=O)[O-])c1,n,n,n,n,n,n,x
Oc1c(Br)cc(Br)cc1/C=N/n1c(-c2ccccc2)n[nH]c1=S,n,x,n,n,n,n,x
Cc1ccc([C@H]2N[C@]3(CCCN(Cc4ccc(F)cc4)C3=O)[C@H]3C(=O)N(C)C(=O)[C@@H]23)cc1,x,x,x,n,x,x,x
COCCn1nnnc1C(c1ccc(OC)c(OC)c1)N1CCN(C(=O)c2ccco2)CC1 (stereo unspecified),n,x,n,n,n,n,x
Cc1ccc(C)c(NC(=S)NCc2ccc3[nH]c4c(c3c2)CCCC4)c1,55,n,n,n,59,n,n
COc1ccc(S(=O)(=O)C(C#N)c2nc3ccccc3nc2N2CCCC(C)C2)cc1 (stereo unspecified),43,n,41,n,33,n,n
CCOc1cc(CNCc2cccs2)cc(Br)c1OCC,n,n,n,n,37,n,n
O=C(/C=N/O)Nc1ccc2sc3ccccc3c2c1,n,n,n,n,n,n,x
COc1ccc(CCN2C(=S)N(C)C(=O)C2CC(=O)Nc2ccc(F)cc2)cc1 (stereo unspecified),n,n,n,n,61,n,n
CCc1c(C)sc(NC(=O)OC)c1C(=O)N1CCCCC1,37,n,41,n,33,x,n
CCc1ccc(OCC(O)Cn2c(N3CCCCC3)nc3c2c(=O)[nH]c(=O)n3C)cc1 (stereo unspecified),n,x,n,n,36,n,n
COc1ccc(NC(=O)c2oc3ccccc3c2NC(=O)C2CCCO2)cc1OC (stereo unspecified),n,n,n,n,70,n,n
CN(C1CCCCC1)S(=O)(=O)c1ccc2c(c1)c(=O)c(C(=O)O)cn2C,x,x,x,n,x,x,x
CCc1ccc(NC(=O)C2CCCN(S(=O)(=O)c3cnc[nH]3)C2)cc1 (stereo unspecified),n,x,n,n,61,n,n
Nc1c(Cl)ncnc1N/N=C/c1ccc2ccccc2n1,n,n,n,n,32,x,n
CCOC(=O)c1c(NC(=O)CSc2ncn[nH]2)sc(C(C)=O)c1C,n,x,n,n,n,n,x
COc1ccc(C(=O)NC(=S)Nc2ccc(CN3CCOCC3)cc2)cc1,n,n,n,n,64,n,n
COc1ccc(Nc2nc(-c3cccs3)nc3ccccc23)cc1S(=O)(=O)N1CCOCC1,n,x,n,n,n,n,x
Fc1ccc(-c2nc3c(Cl)cc(C(F)(F)F)cn3c2Cl)cc1,n,n,n,n,38,-26,n
